# Reference: the supplement of paper PMC8728848
# This is one part of a sample in which the strongest signals are shown more often than they occur.
# B1: Gal 8 (Homo sapiens), O00214_1 (protein)
# chain: MMLSLNNLQNIIYNPVIPFVGTIPDQLDPGTLIVIRGHVPSDADRFQVDLQNGSSMKPRADVAFHFNPRFKRAGCIVCNTLINEKWGREEITYDTPFKREKSFEIVIMVLKDKFQVAVNGKHTLLYGHRIGPEKIDTLGIYGKVNIHSIGFSFSSDLQSTQASSLELTEISRENVPKSGTPQLRLPFAARLNTPMGPGRTVVVKGEVNANAKSFNVDLLAGKSKDIALHLNPRLNIKAFVRNSFLQESWGEEERNITSFPFSPGMYFEMIIYCDVREFKVAVNGVHSLEYKHRFKELSSIDTLEINGDIHLLEVRSW
# What was measured:
# Assay in all cases: glycan array binding signal (z-score within array); higher = stronger binding
# Settings in all cases: glycan notation: IUPAC condensed, linker removed
# Glc(b1-6)Glc = target: Glc(b1-6)Glc
# How it was run: (§1)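 Arrays were curated from the Consortium for Functional Glycomics database, 3228 in total, and kept only where the protein sequence was available. Binding is expressed as a within-array Z-score. This score was averaged across arrays of the same protein sequence at different concentrations or buffers and across linkers, and negative values can be read as non-binding.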
# GlcA(b1-3)Gal = target: GlcA(b1-3)Gal
# How it was run: as §1
# [1] = target: GlcNAc(b1-3)[GlcNAc(b1-4)][GlcNAc(b1-6)]GlcNAc
# How it was run: as §1
# [2] = target: GlcNAc6S(b1-3)Gal(b1-4)GlcNAc
# How it was run: as §1
# [3] = target: Man(a1-3)[Man(a1-6)]Man(a1-6)[Man(a1-2)Man(a1-3)]Man(b1-4)GlcNAc(b1-4)GlcNAc
# How it was run: as §1
# [4] = target: Man(a1-3)[Man(a1-6)]Man(a1-6)[Man(a1-3)]Man
# How it was run: as §1
# [5] = target: Man(a1-3)[Man(a1-6)]Man(a1-6)[Man(a1-3)]Man(b1-4)GlcNAc(b1-4)GlcNAc
# How it was run: as §1
# [6] = target: Neu5Ac(a2-3)Gal(b1-3)GlcNAc6S
# How it was run: as §1
# [7] = target: Neu5Ac(a2-3)Gal(b1-4)GlcNAc(b1-2)Man(a1-3)[GlcNAc(b1-2)Man(b1-4)GlcNAc(b1-2)Man(a1-6)]Man(b1-4)GlcNAc(b1-4)GlcNAc
# How it was run: as §1
# [8] = target: Neu5Ac(a2-3)Gal(b1-4)GlcNAc(b1-2)Man(a1-3)[Neu5Ac(a2-6)Gal(b1-4)GlcNAc(b1-2)Man(a1-6)]Man(b1-4)GlcNAc(b1-4)GlcNAc
# How it was run: as §1
# [9] = target: Neu5Ac(a2-3)Gal(b1-4)GlcNAc(b1-3)Gal(b1-4)GlcNAc
# How it was run: as §1
# [10] = target: Neu5Ac(a2-3)Gal(b1-4)[Fuc(a1-3)]GlcNAc(b1-3)Gal
# How it was run: as §1
# [11] = target: Neu5Ac(a2-3)Gal(b1-4)[Fuc(a1-3)]GlcNAc6S
# How it was run: as §1
# Neu5Ac(a2-3)GalNAc = target: Neu5Ac(a2-3)GalNAc
# How it was run: as §1
# [12] = target: Neu5Ac(a2-6)Gal(b1-4)GlcNAc(b1-2)Man(a1-3)[Gal(b1-4)GlcNAc(b1-2)Man(a1-6)]Man(b1-4)GlcNAc(b1-4)GlcNAc
# How it was run: as §1
# [13] = target: Neu5Ac(a2-8)Neu5Ac(a2-8)Neu5Ac(a2-3)[GalNAc(b1-4)]Gal(b1-4)Glc
# How it was run: as §1
# [14] = target: Neu5Gc(a2-3)Gal(b1-3)[Fuc(a1-4)]GlcNAc
# How it was run: as §1
# [15] = target: Neu5Gc(b2-6)Gal(b1-4)GlcNAc
# How it was run: as §1
binder,measurement,setting,value
B1,glycan array binding signal (z-score),Glc(b1-6)Glc,-0.234
same,glycan array binding signal (z-score),GlcA(b1-3)Gal,-0.219
same,glycan array binding signal (z-score),[1],-0.227
same,glycan array binding signal (z-score),[2],-0.585
same,glycan array binding signal (z-score),[3],2.31
same,glycan array binding signal (z-score),[4],-0.195
same,glycan array binding signal (z-score),[5],-0.16
same,glycan array binding signal (z-score),[6],2.19
same,glycan array binding signal (z-score),[7],-0.189
same,glycan array binding signal (z-score),[8],-0.225
same,glycan array binding signal (z-score),[9],-0.244
same,glycan array binding signal (z-score),[10],-0.243
same,glycan array binding signal (z-score),[11],-0.235
same,glycan array binding signal (z-score),Neu5Ac(a2-3)GalNAc,-0.201
same,glycan array binding signal (z-score),[12],-0.254
same,glycan array binding signal (z-score),[13],0.35
same,glycan array binding signal (z-score),[14],-0.233
same,glycan array binding signal (z-score),[15],-0.219
